Measured values reported in PubChem BioAssay (Tox21).
Inconclusive results are not listed. Entries that show only a call come without a potency. Calls of active or inactive are those of the source. The call rests on the fitted dose curve; in most records, active means well fitted curve in the direction sought with a large enough effect in the repeat runs; inconclusive means weak or mixed curves; inactive means no such curve, though single readings can be large; an effect the other way counts as inactive or inconclusive.

Assay: qHTS assay to identify small molecule antagonists of the estrogen related receptor (ERR) signaling pathway (AID 1224819; further: nearly all actives have a fitted effect of over 50% in size; further: potency means the concentration at half of the fitted maximal effect)
Settings: ERR reporter cell line, luciferase inhibition; series mostly up to 46.1 µM
Procedure, shortened: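 Luminescence readout (One-Glo, 30 min, RT) of ERR cell line after 18 h compound exposure at 37 C; cells seeded 2,000/well, pre-incubated 6 h, compounds pinned from DMSO stocks.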

SMILES	Potency
N#C/C(=C\c1ccc(O)c(O)c1)C(=O)Nc1ccccc1	inactive
CC(C)(C)c1ccc(S(=O)(=O)/C=C/C#N)cc1	inactive
C[C@H](Cc1ccccc1)Nc1ncnc2c1ncn2[C@@H]1O[C@H](CO)C(O)[C@H]1O (stereo partly drawn)	inactive
CN(C)c1cc2c(Nc3ccc4c(cnn4Cc4ccccc4)c3)ncnc2cn1	13.3 µM (active)
CCOC(=O)[C@H](CCc1ccccc1)N[C@@H](C)C(=O)N1[C@H](C(=O)O)C[C@H]2CCCC[C@@H]21	inactive
CN[C@H](CC(C)C)C(=O)N[C@H]1C(=O)N[C@@H](CC(N)=O)C(=O)N[C@H]2C(=O)N[C@H]3C(=O)N[C@H](C(=O)N[C@H](C(=O)O)c4cc(O)cc(O)c4-c4cc3ccc4O)[C@H](O)c3ccc(c(Cl)c3)Oc3cc2cc(c3O[C@@H]2O[C@H](CO)[C@@H](O)[C@H](O)[C@H]2O[C@H]2C[C@](C)(N)[C@H](O)[C@H](C)O2)Oc2ccc(cc2Cl)[C@H]1O	inactive
CCCC(=O)NCCc1c2n(c3ccc(OC)cc13)CCCc1ccccc1-2	20.3 µM (active)
CCc1ccc(/C=C2/SC(=S)NC2=O)cc1	inactive
Nc1ccc2c3c(cccc13)C(=O)NC2=O	inactive
COc1cc(OC)cc(-c2cc3cnc(N)nc3nc2NC(=O)NC(C)(C)C)c1	20.3 µM (active)
COc1cc(OC)c(/C=C2/C(=O)Nc3ccccc32)c(OC)c1	11 µM (active)
NC(=Nc1ccccc1)NC(=O)c1nc(Cl)c(N)nc1N	inactive
O=C(NOCC1CC1)c1cc(Br)c(F)c(F)c1Nc1ccc(I)cc1Cl	2.98 µM (active)
Cc1ccc(S(=O)(=O)N[C@@H](Cc2ccccc2)C(=O)CCl)cc1	inactive
O=C(c1ccc(Cl)cc1)N1CCN(c2ccc([N+](=O)[O-])c3ncccc23)CC1	7.5 µM (active)
CCCCOC(=O)NS(=O)(=O)c1sc(CC(C)C)cc1-c1ccc(Cn2c(CC)nc3c(C)cc(C)nc32)cc1	11.9 µM (active)
Oc1cc2c(c(Cl)c1O)CCNCC2c1ccccc1 (stereo not drawn)	8.41 µM (active)
C=C1C(=O)O[C@@H]2[C@H]3O[C@]3(C)CCC=C(C)CC[C@@H]12	inactive
CC1(C)C(=O)N(CCN2CCC(C(=O)c3ccc(F)cc3)CC2)c2ccccc21	21.1 µM (active)
CCN(CC)CCOC(=O)c1cc(Cl)c(N)cc1OC	inactive
O=[N+]([O-])c1ccc(-c2nc(-c3ccc(F)cc3)c(-c3ccncc3)[nH]2)cc1	13.3 µM (active)
COC1=C(OC)C(=O)c2ccccc2C1=O	11 µM (active)
CCN(c1nc(N)c(C(=O)N=C(N)N)nc1Cl)C(C)C	9.81 µM (active)
Cn1c(=O)c(-c2c(Cl)cccc2Cl)cc2cnc(Nc3ccc(N4CCOCC4)cc3)nc21	4.38 µM (active)

Assay: qHTS assay to identify small molecule agonists of the estrogen related receptor (ERR) signaling pathway (AID 1224820)
Settings: ERR reporter cell line, luciferase agonist mode; series mostly up to 46.1 µM
Procedure, shortened: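 Cells: ERR line from NTP, 2,000/well. Pre-incubation 6 h, 37 C/5% CO2. Compound (DMSO) pin transfer, 18 h 37 C. One-Glo, 30 min RT, luminescence.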

SMILES	Potency
C=CCN1CCc2c(cc(O)c(O)c2Cl)C(c2ccccc2)C1 (stereo not drawn)	inactive
Oc1cc2c(cc1O)CN(C(=S)NCCc1ccc(Cl)cc1)CCC2	inactive
O=C1Nc2ccc(I)cc2/C1=C/c1cc(Br)c(O)c(Br)c1	inactive
CC(C)(C)c1ccc(S(=O)(=O)/C=C/C#N)cc1	inactive
CC(C)C[C@H](NC(=O)[C@@H](O)[C@H](N)Cc1ccccc1)C(=O)O	inactive
CCCCN(CC)c1nc(C)nc2c1c(C)cn2-c1c(C)cc(C)cc1C	inactive
CN(C)c1cc2c(Nc3ccc4c(cnn4Cc4ccccc4)c3)ncnc2cn1	inactive
N#C/C(=C\c1ccc(-c2cc(Cl)ccc2Cl)o1)C(=O)Nc1cccc2ncccc12	inactive
COc1cccc2c1[C@@H]1CN(CCCCn3c(=O)[nH]c4c(sc5ncc(-c6ccccc6)nc54)c3=O)C[C@@H]1CO2	inactive
CN(C)C(=O)[C@H](O)[C@H](Cc1ccccc1)NC(=O)c1cc2cc(Cl)ccc2[nH]1	inactive
CCCC(=O)NCCc1c2n(c3ccc(OC)cc13)CCCc1ccccc1-2	inactive
CCc1ccc(/C=C2/SC(=S)NC2=O)cc1	inactive
O=C(Nc1ccncc1)c1cc([N+](=O)[O-])ccc1Cl	inactive
Cc1nn(-c2ccccc2)c(C)c1/C=N/N1CCN(Cc2ccccc2)CC1	inactive
COc1cc(OC)cc(-c2cc3cnc(N)nc3nc2NC(=O)NC(C)(C)C)c1	inactive
COc1cc(OC)c(/C=C2/C(=O)Nc3ccccc32)c(OC)c1	inactive
COC(=O)C1=C(C)NC(C)=C(C(=O)OC)C1c1cccc(NC(=O)NCCCN2CCC(c3cccc(OC)c3)CC2)c1	inactive
O=C(c1ccc(Cl)cc1)N1CCN(c2ccc([N+](=O)[O-])c3ncccc23)CC1	inactive
C[C@H](Cc1ccc(O)c(O)c1)[C@@H](C)Cc1ccc(O)c(O)c1	inactive
CCCCOC(=O)NS(=O)(=O)c1sc(CC(C)C)cc1-c1ccc(Cn2c(CC)nc3c(C)cc(C)nc32)cc1	inactive
Cc1cc(Cl)ccc1OCCCC(=O)NO	inactive
CN(C)S(=O)(=O)c1ccc2c(c1)/C(=C/c1cc3c([nH]1)CCCC3)C(=O)N2	inactive
Oc1cc2c(c(Cl)c1O)CCNCC2c1ccccc1 (stereo not drawn)	inactive
CC1(C)C(=O)N(CCN2CCC(C(=O)c3ccc(F)cc3)CC2)c2ccccc21	inactive
O=[N+]([O-])c1ccc(-c2nc(-c3ccc(F)cc3)c(-c3ccncc3)[nH]2)cc1	inactive
CN1CCC2(CCN3CCc4c(oc5ccccc45)C3C2)N(C)C1=O (stereo not drawn)	inactive
CCCCCCCCCCC(C)(C)C(=O)Nc1c(OC)cc(OC)cc1OC	inactive
COC1=C(OC)C(=O)c2ccccc2C1=O	inactive
CCN(c1nc(N)c(C(=O)N=C(N)N)nc1Cl)C(C)C	inactive
